Compound activity from PubChem BioAssay.
Most compounds without a hit are left out; they make up all but 17% or so of the library.
DT40 TDP1 CPT = DT40-hTDP1 cell growth loss with CPT | chicken DT40 Tdp1-/-;hTDP1 cells + 20 nM CPT, ATP luminescence, 48 h | Potency, µM (series often up to 46.2 µM), inactives show at the top dose activity change, negative = growth inhibition, hits mostly inhibitors | hit rate 12% among 420,000; note: % is set by controls: 0 for no effect and ±100 for the full control effect; nearly all actives have a fitted effect of over 55% in size
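Chicken DT40 Tdp1-/- cells complemented with human TDP1, 400 cells/well, exposed to compounds plus 20 nM camptothecin for at least 48 h at 37 C; viability read as ATP content by CellTiter-Glo luminescence.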
S2 tox = reduces viability in counter-screen for ATXN expression inhibitors; hit rate 0.49% among 400,000; Potency, µM (top dose mostly 56.7 µM), actives largely listed as cytotoxic; S2 cells (HEK-293 line with an ATXN2-luciferase reporter) viability, CellTiter-Fluor protease fluorescence, 24 h; note: nearly all actives have a fitted effect of over 40% in size
TGFb inhibitor = TGF-b pathway inhibition; HepG2 CAGA-GFP TGF-b/SMAD3 reporter, GFP fluorescence, 18 h; TGF-beta stimulated, 500 pg/mL final; Potency, µM (highest dose often 46.1 µM), without a hit: at the top dose activity, negative = inhibition, hits mostly inhibitors; hit rate 1.2% among 410,000; AID 588855; note: % is set by controls: 0 for no effect and ±100 for the full control effect; nearly all actives have a fitted effect of over 65% in size
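First, reporter cells (HEPG2 CAGA-GFP) rested 2 h at 37 degrees C. Next, compounds were pinned in and TGF-beta added to 500 pg/mL final. After 18 h, GFP was imaged per cell and summed per well.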
HepG2 viability = HepG2 cytotoxicity, counter-screen for TGF-b inhibitors. HepG2 CAGA-GFP viability, ATP luminescence, 18 h. Potency, µM (titrated, usually from 46.1 µM), for the others: at the top dose activity change, negative = cytotoxicity, actives largely listed as cytotoxic. AID 588856. hit rate 0.76% among 410,000
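CellTiter-Glo luminescence gave cytotoxicity after 18 hours at 37 degrees C. The cells were HepG2 CAGA-GFP in 1% FBS DMEM, stimulated with 500 pg/mL TGF-beta after compound addition. %Activity was normalised to no-cell wells (complete cell-killing) and DMSO (no toxicity), and curves were fitted and classified.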
TDP1 cell noCPT = qHTS for Inhibitors of human tyrosyl-DNA phosphodiesterase 1 (TDP1): qHTS in cells in absence of CPT; DT40 Tdp1-/- hTDP1 cells, no CPT, ATP luminescence, 48 h; Potency, µM (doses to about 46.2 µM), inactives show top-dose activity change, negative = growth inhibition, hits mostly inhibitors; hit rate 15% among 420,000; AID 686978, 2013; note: % is set by controls: 0 for no effect and ±100 for the full control effect; nearly all actives have a fitted effect of over 55% in size
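A cellular qHTS used chicken DT40 cells lacking endogenous Tdp1 but carrying stably transfected human TDP1. Compounds were applied without camptothecin, and cell growth kinetics were judged by ATP-dependent luminescence after ≥48 hr.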
ATXN2 expr inh = inhibitors of ATXN2 expression | HEK-293 ATXN2-luciferase reporter, luminescence, 24 h | Potency, µM (titrated, usually from 57 µM), for the others: top-dose activity change, negative = inhibition, most hits filed as inhibitors | hit rate 0.72% among 360,000 | AID 1745845; note: % is set by controls: 0 for no effect and ±100 for the full control effect; nearly all actives have a fitted effect of over 55% in size
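ATXN2-luciferase reporter cells (luciferase flanked by upstream and downstream ATXN2 gene portions) were treated 24 h at 37 °C with compounds at up to 57 uM. SteadyGlo luminescence gave expression; GF-AFC fluorescence gave viability.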
* marks the source's active call; other numbers are inactive results; i = inactive; ? = inconclusive; . = not tested or not shown; ! = not active in a repeat; [ ] = another dose, or the depositor's remark. Calls come from the whole dose curve; as a rule, active = well fitted curve in the direction sought with a large enough effect; inconclusive = small, poorly fitted or top-dose-only effect, or another doubt; inactive = no such curve, though single readings can be large; an effect the other way counts as inactive or inconclusive. Potency is the fitted concentration of half-maximal effect.

SMILES	DT40 TDP1 CPT	S2 tox	TGFb inhibitor	HepG2 viability	TDP1 cell noCPT	ATXN2 expr inh
CC(C)N(Cc1ccccc1)C(=O)CN1C(=O)COc2ccc(S(=O)(=O)NC3CCCC3)cc21	26µM*	?	33%	1%	23µM*!	4%
COCCNC(=O)[C@H](C)[C@H]1C[C@]1(C)[C@H](NC(=O)OCc1ccccc1)c1ccccc1	?	i	-11%	-14%	?	2%
Cc1cc(C)n(-c2nc3ccccc3nc2N2CCN(c3cccc(C(F)(F)F)c3)CC2)n1	18µM*	i	?	-22%	?	5%
CC(=O)c1ccc(N(C(=O)CNC(=O)c2ccco2)C(C(=O)NC2CCCC2)c2ccncc2)cc1 (centres undefined)	4%	i	?	-2%	10%	-13%
CC(C)Oc1ccc(C(=O)NCC2Cc3cc(Cl)cc(-c4ncccn4)c3O2)cc1 (centres undefined)	?	i	.	.	?	.
C=CCn1c(SCC(=O)NNC(=S)Nc2ccccc2)nnc1-c1ccccc1	21%	i	-19%	0%	-3%	0%
CC(=O)NC(CC(=O)N(C)Cc1c(F)cccc1Cl)c1ccccc1 (centres undefined)	7%	i	-3%	-7%	-16%	-2%
CC(C)c1ccccc1NC(=O)c1cccc(NC(=O)c2ccccc2)c1	16µM*	i	-5%	0%	?	1%
CSc1ccc(OC2CCCCC2NS(=O)(=O)c2ccc(Cl)cc2)cc1 (centres undefined)	26µM*	i	?	-44%	?	.
CCc1ccc(C(c2ccccc2)c2c[nH]c3ccc(C)cc23)s1 (centres undefined)	?	i	?	-36%	16µM*	8%
CCOC(=O)c1[nH]c2c(c1-c1ccccc1)C(=O)CC(c1ccccc1)C2 (centres undefined)	-26%	?	4%	-17%	?	7%
CCOc1ccc(C2CC(c3cccc(Cl)c3)n3nc(N)nc3N2)cc1 (centres undefined)	7.3µM*	i	8%	-19%	16µM*	-10%
Cc1ccccc1Cn1c(COc2ccc(Cl)cc2)nc2ccccc21	?	i	-31%	-4%	13µM*	13%
CC1(/[N+]([O-])=C/c2ccccc2F)CCCCC1=O (centres undefined)	2%	i	-14%	16%	11%	?
Cc1onc(-c2c(F)cccc2Cl)c1C(=O)NC(=S)NCc1cccnc1	-12%	i	-4%	0%	-27%	-5%
COc1ccc(OC)c(C2C(C(=O)Nc3ccccc3OC)=C(C)Nc3c(C(=O)Nc4ccc(F)cc4)cnn32)c1 (centres undefined)	?	.	?	-27%	?	.
COc1cccc(N(CC(=O)N2CCC(C)CC2)S(=O)(=O)c2ccc(C)cc2)c1	21µM*	i	-11%	-15%	15µM*	2%
CC(NC(=O)c1cc(Br)cs1)C1CCCO1 (centres undefined)	-2%	i	18%	8%	-4%	-2%
O=C(CCN1C(=O)/C(=C/c2cccs2)SC1=S)Nc1cccc(O)c1	-22%	i	?	-25%	?	12%
O=C(CN1C(=O)C2C3C=CC(C4CC34)C2C1=O)Nc1cccc2ncccc12 (centres undefined)	21µM*	i	13%	-2%	-27%	4%
COCCNC(=O)C1(C)CCCN(C(=O)c2cccc(Cl)c2)C1 (centres undefined)	-22%	i	-14%	-74%	-2%	-1%
CCc1nnc(SCC(=O)Nc2ccc(Cl)cc2F)c2cc3occc3n12	23µM*	.	1%	-9%	15µM*	.
Cc1ccc(C(=O)N2CCCCC2)cc1NC(=O)c1nsc2ccccc12	?	?	?	-37%	?	-4%
COc1cccc(OCc2nc3ccccc3n2CCOc2ccc(C)cc2)c1	23µM*	i	?	-29%	16µM*	-22%
COC(=O)C1(Cc2cc(-c3ccc([N+](=O)[O-])cc3)no2)CCN(C(=O)OC(C)(C)C)CC1	?	?	?	-6%	21µM*	-11%
SMILES	DT40 TDP1 CPT	S2 tox	TGFb inhibitor	HepG2 viability	TDP1 cell noCPT	ATXN2 expr inh
CC(C)Nc1cc(N2CCCC2)ccc1[N+](=O)[O-]	?	i	0%	-10%	-16%	-6%
CNC(=S)N(Cc1ccc(OC)cc1)Cc1cc2cccc(C)c2[nH]c1=O	18µM*	i	5%	-12%	21µM*	-19%
CC(C)(C)c1ccc(Nc2n[nH]c3ccccc23)cc1	?	?	-30%	-39%	?	141%
CC(C)(C)OC(=O)C[C@H]1C/C=C\C[C@@H](CC(=O)N[C@H](CO)Cc2ccccc2)C(=O)NC[C@H](c2ccccc2)OC1=O	?	i	0%	-5%	23µM*	-6%
COc1ccc(-c2nnc(SCC(=O)N3CCCC3=O)n2N)cc1OC	3%	i	2%	-14%	-18%	.
Cn1c(CNC(=O)CCNC(=O)c2ccccc2)cc(=O)n(C)c1=O	-1%	i	2%	8%	1%	.
CCS(=O)(=O)N1CCC2(CC1)OCCN2S(=O)(=O)c1ccc(C)cc1	-5%	i	0%	-8%	-25%	0%
Cc1ccc(C)c(Cn2c(=O)n(CCc3ccccc3)c(=O)c3c(C)c(C)sc32)c1	-10%	i	1%	0%	9%	-1%
Cc1cccc(CN2C(=O)CSc3ccc(C(=O)NC4CC4)cc32)c1	0.73µM*	?	39%	-3%	?	-19%
COc1ccc(OC)c(S(=O)(=O)n2ccc(C)n2)c1	-30%	i	1%	-12%	?	2%
CCc1nc2ccc(C(=O)Nc3ccc4c(c3)OCC(=O)N4)cn2c1N(C)C(=O)C1CCCCC1	?	i	7%	0%	?	6%
CC(C)N(C(=O)CN1C(=O)C(=O)c2ccccc21)c1ccccc1	-23%	i	6%	-1%	-22%	-2%
Cc1ccc(S(=O)(=O)Nc2ccc3cn[nH]c3c2)c(C)c1	?	i	-15%	-21%	-19%	-9%
